# Experimental data taken from PubChem BioAssay AID1508601 (ICCB-Longwood Screening Facility, Harvard Medical School, 2020).
# The whole screen tested about 5,700 compounds, of which about 85 (1%) were called active. Cut-off read from the data, not from the text of the source: active = p53-positive nuclei above about 36% (passing the limit was not always enough); inactive = the rest. The full list was thinned out, with actives kept by preference.
# Key:
# [1] = p53 stabilisation in HPV-positive human cells, imaging, p53-positive nuclei imaging, 24 h, 48 h (AID 1508601); details: 24/48 h
# [2] = target: Cellular tumor antigen p53 (Homo sapiens) (UniProt P04637); test: as above; details: 24/48 h, stronger effect = higher value
# Sequence of Cellular tumor antigen p53 (Homo sapiens) (P04637 whole entry, looked up): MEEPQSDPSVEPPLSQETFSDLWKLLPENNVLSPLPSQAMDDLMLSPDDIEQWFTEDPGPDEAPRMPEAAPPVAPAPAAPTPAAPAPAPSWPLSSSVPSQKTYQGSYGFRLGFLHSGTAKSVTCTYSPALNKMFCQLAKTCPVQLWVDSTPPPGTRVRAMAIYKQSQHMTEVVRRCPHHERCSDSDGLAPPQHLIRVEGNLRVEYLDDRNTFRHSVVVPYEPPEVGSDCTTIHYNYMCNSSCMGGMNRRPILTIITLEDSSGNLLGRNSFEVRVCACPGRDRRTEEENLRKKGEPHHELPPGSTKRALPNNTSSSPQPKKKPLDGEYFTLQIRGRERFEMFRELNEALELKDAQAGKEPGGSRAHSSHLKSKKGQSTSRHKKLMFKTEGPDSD
# [3] = measured here: cell number at 24 h, Library stock concentration: 3.33 mM
# [4] = measured here: cell number at 48 h, Library stock concentration: 3.33 mM
# [5] = Library stock concentration: 3.33 mM
# [6] = measured here: p53 positive nuclei at 24 h, Library stock concentration: 3.33 mM
# [7] = measured here: cell number at 24 h, concentration not given here
# [8] = measured here: cell number at 48 h, concentration not given here
# [9] = measured here: p53 positive nuclei at 24 h, concentration not given here
# [10] = measured here: cell number at 24 h, Library stock concentration: 80 uM
# [11] = measured here: cell number at 24 h, Library stock concentration: 400 uM
# [12] = measured here: cell number at 24 h, Library stock concentration: 2 mM
# [13] = measured here: cell number at 24 h, Library stock concentration: 10 mM
# [14] = measured here: cell number at 48 h, Library stock concentration: 80 uM
# [15] = measured here: cell number at 48 h, Library stock concentration: 400 uM
# [16] = measured here: cell number at 48 h, Library stock concentration: 2 mM
# [17] = measured here: cell number at 48 h, Library stock concentration: 10 mM
# [18] = Library stock concentration: 80 uM
# [19] = Library stock concentration: 400 uM
# [20] = Library stock concentration: 2 mM
# [21] = Library stock concentration: 10 mM
# [22] = measured here: p53 positive nuclei at 24 h, Library stock concentration: 80 uM
# [23] = measured here: p53 positive nuclei at 24 h, Library stock concentration: 400 uM
# [24] = measured here: p53 positive nuclei at 24 h, Library stock concentration: 2 mM
# [25] = measured here: p53 positive nuclei at 24 h, Library stock concentration: 10 mM
smiles,measurement,setting,value
C[C@]12CC[C@H]3c4ccc(O)cc4CC[C@H]3[C@@H]1CCC2=O,"nuclei count, normalised",[1]; [3],111%
same,"nuclei count, normalised",[1]; [4],121%
same,"p53-positive nuclei, normalised",[2]; [5],-0.0334% (inactive)
same,"p53-positive nuclei, normalised",[2]; [6],-0.211%
COC(=O)[C@]12CCC(C)(C)C[C@@H]1[C@@H]1C(=O)C=C3[C@]4(C)C=C(C#N)C(=O)C(C)(C)[C@@H]4CC[C@@]3(C)[C@]1(C)CC2,"nuclei count, normalised",[1]; [3],36.3%
same,"nuclei count, normalised",[1]; [4],29.9%
same,"p53-positive nuclei, normalised",[2]; [5],79.7% (active)
same,"p53-positive nuclei, normalised",[2]; [6],88.9%
CCCCN=C(N)NO,"nuclei count, normalised",[1]; [7],99.4%
same,"nuclei count, normalised",[1]; [8],99.4%
same,"p53-positive nuclei, normalised",[2]; concentration not given here,-0.143% (inactive)
same,"p53-positive nuclei, normalised",[2]; [9],-0.0268%
O=C(Nc1ccc(-c2ccnc(Nc3ccc(N4CCOCC4)cc3)n2)cc1)C1CCCN1 (stereo not given),"nuclei count, normalised",[1]; [10],114%
same,"nuclei count, normalised",[1]; [11],116%
same,"nuclei count, normalised",[1]; [12],107%
same,"nuclei count, normalised",[1]; [3],102%
same,"nuclei count, normalised",[1]; [13],104%
same,"nuclei count, normalised",[1]; [14],109%
same,"nuclei count, normalised",[1]; [15],109%
same,"nuclei count, normalised",[1]; [16],104%
same,"nuclei count, normalised",[1]; [4],95.9%
same,"nuclei count, normalised",[1]; [17],101%
same,"p53-positive nuclei, normalised",[2]; [18],0.0592% (inactive)
same,"p53-positive nuclei, normalised",[2]; [19],-0.0399% (inactive)
same,"p53-positive nuclei, normalised",[2]; [20],-0.0329% (inactive)
same,"p53-positive nuclei, normalised",[2]; [5],-0.0902% (inactive)
same,"p53-positive nuclei, normalised",[2]; [21],0.0109% (inactive)
same,"p53-positive nuclei, normalised",[2]; [22],0.0145%
same,"p53-positive nuclei, normalised",[2]; [23],-0.114%
same,"p53-positive nuclei, normalised",[2]; [24],0.0282%
same,"p53-positive nuclei, normalised",[2]; [6],-0.231%
same,"p53-positive nuclei, normalised",[2]; [25],-0.058%
Fc1cc(-c2ccnc(Nc3ccc(-n4cnc(N5CCOCC5)n4)cc3)n2)cc(N2CCOCC2)c1,"nuclei count, normalised",[1]; [10],86.7%
same,"nuclei count, normalised",[1]; [11],101%
same,"nuclei count, normalised",[1]; [12],64.8%
same,"nuclei count, normalised",[1]; [13],36.4%
same,"nuclei count, normalised",[1]; [14],73%
same,"nuclei count, normalised",[1]; [15],81%
same,"nuclei count, normalised",[1]; [16],43.7%
same,"nuclei count, normalised",[1]; [17],21.7%
same,"p53-positive nuclei, normalised",[2]; [18],27.8% (inactive)
same,"p53-positive nuclei, normalised",[2]; [19],13.6% (inactive)
same,"p53-positive nuclei, normalised",[2]; [20],90.9% (active)
same,"p53-positive nuclei, normalised",[2]; [21],38.1% (inactive)
same,"p53-positive nuclei, normalised",[2]; [22],7.9%
same,"p53-positive nuclei, normalised",[2]; [23],2.88%
same,"p53-positive nuclei, normalised",[2]; [24],49.4%
same,"p53-positive nuclei, normalised",[2]; [25],15.7%
Cc1nc(N)sc1-c1ccnc(Nc2ccc(N3CCOCC3)cc2)n1,"nuclei count, normalised",[1]; [3],40.5%
same,"nuclei count, normalised",[1]; [4],28.3%
same,"p53-positive nuclei, normalised",[2]; [5],-0.214% (inactive)
same,"p53-positive nuclei, normalised",[2]; [6],-0.143%
CCCC(C)NC(=O)c1ccc(Cl)c(Cl)c1 (stereo not given),"nuclei count, normalised",[1]; [3],116%
same,"nuclei count, normalised",[1]; [4],114%
same,"p53-positive nuclei, normalised",[2]; [5],-0.00479% (inactive)
same,"p53-positive nuclei, normalised",[2]; [6],-0.344%
CC(C)CC(NC(=O)CNC(=O)c1cc(Cl)ccc1Cl)B1OC(=O)CC(CC(=O)O)(C(=O)O)O1 (stereo not given),"nuclei count, normalised",[1]; [3],46.4%
same,"nuclei count, normalised",[1]; [4],36.8%
same,"p53-positive nuclei, normalised",[2]; [5],97.7% (active)
same,"p53-positive nuclei, normalised",[2]; [6],101%
CC(C)CC(NC(=O)CNC(=O)c1cc(Cl)ccc1Cl)B(O)O (stereo not given),"nuclei count, normalised",[1]; [3],50.2%
same,"nuclei count, normalised",[1]; [4],43.3%
same,"p53-positive nuclei, normalised",[2]; [5],98% (active)
same,"p53-positive nuclei, normalised",[2]; [6],94%
CNC(=O)C(c1ccccc1)N1CCc2cc(OC)c(OC)cc2C1CCc1ccc(C(F)(F)F)cc1 (stereo not given),"nuclei count, normalised",[1]; [3],107%
same,"nuclei count, normalised",[1]; [4],104%
same,"p53-positive nuclei, normalised",[2]; [5],-0.362% (inactive)
same,"p53-positive nuclei, normalised",[2]; [6],-0.539%
Cc1occc1C(=O)Nc1ccccc1C(=O)N(C)Cc1ccccn1,"nuclei count, normalised",[1]; [7],96.8%
same,"nuclei count, normalised",[1]; [8],105%
same,"p53-positive nuclei, normalised",[2]; concentration not given here,0.23% (inactive)
same,"p53-positive nuclei, normalised",[2]; [9],0.178%
O=C(c1ccccc1-c1nn[nH]n1)N1CCc2[nH]cnc2C1c1ccccn1 (stereo not given),"nuclei count, normalised",[1]; [7],101%
same,"nuclei count, normalised",[1]; [8],107%
same,"p53-positive nuclei, normalised",[2]; concentration not given here,-0.169% (inactive)
same,"p53-positive nuclei, normalised",[2]; [9],-0.0711%
O=C(OC[C@@H]1O[C@H]1c1ccccc1)Oc1ccc([N+](=O)[O-])cc1,"nuclei count, normalised",[1]; [7],101%
same,"nuclei count, normalised",[1]; [8],105%
same,"p53-positive nuclei, normalised",[2]; concentration not given here,-0.0534% (inactive)
same,"p53-positive nuclei, normalised",[2]; [9],-0.0466%
